Test results: publication PMC7862700, “An all-to-all approach to the identification of sequence-specific readers for epigenetic DNA modifications on cytosine”

Legend:
Assay in all cases: DAPPL (digital affinity profiling via proximity ligation, sequencing); 10 mM Tris-HCl pH 7.5, 50 mM NaCl, 1 mM DTT, 4% glycerol, room temperature, 30 min; GST-TFs on glutathione beads, 16-mer random dsDNA library, 0.1% formaldehyde crosslink after washing; high values mean tight binding
Conditions in all cases: protein: recombinant; tags: N-terminal GST; dsDNA, one strand shown
FLI1 = target: T1, FLI1 (Homo sapiens, UniProt Q01543 1-452)
T1 sequence: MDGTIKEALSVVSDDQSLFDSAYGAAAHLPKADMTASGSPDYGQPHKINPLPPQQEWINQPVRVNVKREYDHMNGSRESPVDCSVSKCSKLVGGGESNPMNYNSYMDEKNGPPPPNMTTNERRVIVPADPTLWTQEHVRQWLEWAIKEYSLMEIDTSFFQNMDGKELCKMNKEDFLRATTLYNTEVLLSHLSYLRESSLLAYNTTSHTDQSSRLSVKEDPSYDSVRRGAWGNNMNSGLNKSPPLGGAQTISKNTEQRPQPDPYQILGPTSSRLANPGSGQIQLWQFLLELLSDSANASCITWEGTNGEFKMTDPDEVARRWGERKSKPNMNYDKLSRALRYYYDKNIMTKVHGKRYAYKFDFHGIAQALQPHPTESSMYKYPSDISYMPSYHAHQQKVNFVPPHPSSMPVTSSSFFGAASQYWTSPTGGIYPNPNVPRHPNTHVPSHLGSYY
How it was run: (§1)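 Human transcription factors carrying a GST fusion were produced in yeast, bound to glutathione beads, tagged with DNA barcodes and pooled together with a tag-only sample. Each pool was held with 200 nmole of a random double-stranded 16-mer DNA library in Tris/NaCl/DTT/glycerol buffer for 30 min at room temperature, then washed, crosslinked in 0.1% formaldehyde, proximity-ligated with BsaI/T4 ligase (1 h, 37 °C), PCR-amplified and sequenced on an Illumina NextSeq500. Binding signal is the read frequency of each hexamer for a given factor divided by its frequency in the tag-only sample.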

ELK1 = target: T2, ELK1 (Homo sapiens, UniProt P19419 1-428)
T2 sequence: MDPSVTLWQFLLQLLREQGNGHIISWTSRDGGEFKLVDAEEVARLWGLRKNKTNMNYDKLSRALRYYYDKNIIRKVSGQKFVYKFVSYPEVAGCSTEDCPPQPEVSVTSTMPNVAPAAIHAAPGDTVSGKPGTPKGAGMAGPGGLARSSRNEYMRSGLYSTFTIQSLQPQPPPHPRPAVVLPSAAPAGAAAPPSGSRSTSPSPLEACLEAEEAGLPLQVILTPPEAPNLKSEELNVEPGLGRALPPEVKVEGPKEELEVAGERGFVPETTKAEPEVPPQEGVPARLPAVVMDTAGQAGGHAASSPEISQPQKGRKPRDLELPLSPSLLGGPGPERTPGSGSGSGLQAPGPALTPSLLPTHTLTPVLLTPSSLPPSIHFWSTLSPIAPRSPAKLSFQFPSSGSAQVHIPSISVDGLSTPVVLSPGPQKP
How it was run: as §1

GABPA = target: T3, GABPA (Homo sapiens, UniProt Q06546 1-454)
T3 sequence: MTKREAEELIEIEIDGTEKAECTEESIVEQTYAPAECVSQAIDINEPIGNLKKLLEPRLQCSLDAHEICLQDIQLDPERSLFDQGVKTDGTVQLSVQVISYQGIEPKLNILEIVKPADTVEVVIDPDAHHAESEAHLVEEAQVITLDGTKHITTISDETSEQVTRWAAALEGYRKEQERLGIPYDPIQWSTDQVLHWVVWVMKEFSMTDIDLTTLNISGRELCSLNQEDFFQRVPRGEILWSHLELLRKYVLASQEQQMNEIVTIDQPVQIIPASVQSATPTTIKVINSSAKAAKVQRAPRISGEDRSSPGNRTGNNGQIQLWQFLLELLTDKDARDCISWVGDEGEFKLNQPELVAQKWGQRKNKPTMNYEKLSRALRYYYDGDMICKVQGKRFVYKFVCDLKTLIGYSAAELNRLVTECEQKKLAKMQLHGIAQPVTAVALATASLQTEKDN
How it was run: as §1

ERG = target: T4, ERG (Homo sapiens, UniProt P11308 1-479)
T4 sequence: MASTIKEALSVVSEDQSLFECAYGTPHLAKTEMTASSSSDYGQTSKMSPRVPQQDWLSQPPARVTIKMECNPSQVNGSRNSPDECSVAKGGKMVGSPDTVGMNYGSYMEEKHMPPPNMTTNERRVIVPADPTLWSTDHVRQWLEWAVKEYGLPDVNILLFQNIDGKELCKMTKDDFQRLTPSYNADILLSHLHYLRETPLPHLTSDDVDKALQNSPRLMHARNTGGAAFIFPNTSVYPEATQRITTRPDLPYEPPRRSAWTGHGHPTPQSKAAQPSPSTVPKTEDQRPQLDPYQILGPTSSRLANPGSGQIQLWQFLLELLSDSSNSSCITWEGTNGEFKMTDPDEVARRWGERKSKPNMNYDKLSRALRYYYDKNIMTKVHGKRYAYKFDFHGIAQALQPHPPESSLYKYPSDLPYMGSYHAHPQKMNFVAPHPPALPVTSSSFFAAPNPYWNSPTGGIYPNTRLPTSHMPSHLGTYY
How it was run: as §1

ELF1 = ELF1 (Homo sapiens, UniProt P32519 1-619)
Chain of ELF1 (P32519 whole entry): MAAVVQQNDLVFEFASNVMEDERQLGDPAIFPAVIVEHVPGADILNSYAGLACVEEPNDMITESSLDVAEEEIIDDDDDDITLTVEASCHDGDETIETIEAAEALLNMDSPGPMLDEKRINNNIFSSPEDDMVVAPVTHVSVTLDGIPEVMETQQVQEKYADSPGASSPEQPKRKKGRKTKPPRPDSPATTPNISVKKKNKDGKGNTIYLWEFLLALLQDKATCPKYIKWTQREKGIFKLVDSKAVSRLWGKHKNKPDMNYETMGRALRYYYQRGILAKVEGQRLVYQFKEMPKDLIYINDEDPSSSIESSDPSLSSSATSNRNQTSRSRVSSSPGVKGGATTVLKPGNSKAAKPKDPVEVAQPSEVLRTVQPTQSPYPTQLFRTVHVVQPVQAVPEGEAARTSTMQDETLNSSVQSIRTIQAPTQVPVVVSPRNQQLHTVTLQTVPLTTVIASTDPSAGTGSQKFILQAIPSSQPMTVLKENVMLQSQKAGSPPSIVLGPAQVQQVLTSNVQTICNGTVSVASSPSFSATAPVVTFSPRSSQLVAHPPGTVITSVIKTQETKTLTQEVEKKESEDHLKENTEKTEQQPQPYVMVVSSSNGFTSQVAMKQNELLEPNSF
How it was run: as §1

EHF = target: T5, EHF (Homo sapiens, UniProt Q9NZC4 1-300)
T5 sequence: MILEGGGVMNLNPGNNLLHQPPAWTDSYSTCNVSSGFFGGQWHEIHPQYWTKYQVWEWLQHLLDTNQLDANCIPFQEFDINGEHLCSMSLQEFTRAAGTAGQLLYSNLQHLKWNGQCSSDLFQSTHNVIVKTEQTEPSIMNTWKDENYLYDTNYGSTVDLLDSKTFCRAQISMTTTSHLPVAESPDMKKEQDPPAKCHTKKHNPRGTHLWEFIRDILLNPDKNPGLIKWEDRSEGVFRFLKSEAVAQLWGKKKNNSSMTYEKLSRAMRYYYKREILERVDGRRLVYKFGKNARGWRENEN
How it was run: as §1

SPIB = SPIB (Homo sapiens, UniProt Q01892 1-262)
Chain of SPIB (Q01892 whole entry): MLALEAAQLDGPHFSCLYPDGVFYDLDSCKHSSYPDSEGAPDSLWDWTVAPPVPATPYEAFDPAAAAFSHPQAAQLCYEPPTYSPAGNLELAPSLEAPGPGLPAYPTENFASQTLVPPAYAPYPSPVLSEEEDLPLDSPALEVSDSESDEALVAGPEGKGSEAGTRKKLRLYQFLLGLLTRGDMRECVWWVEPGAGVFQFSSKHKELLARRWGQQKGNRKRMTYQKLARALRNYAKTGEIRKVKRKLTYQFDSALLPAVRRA
How it was run: as §1

ELK3 = target: T6, ELK3 (Homo sapiens, UniProt P41970 1-407)
T6 sequence: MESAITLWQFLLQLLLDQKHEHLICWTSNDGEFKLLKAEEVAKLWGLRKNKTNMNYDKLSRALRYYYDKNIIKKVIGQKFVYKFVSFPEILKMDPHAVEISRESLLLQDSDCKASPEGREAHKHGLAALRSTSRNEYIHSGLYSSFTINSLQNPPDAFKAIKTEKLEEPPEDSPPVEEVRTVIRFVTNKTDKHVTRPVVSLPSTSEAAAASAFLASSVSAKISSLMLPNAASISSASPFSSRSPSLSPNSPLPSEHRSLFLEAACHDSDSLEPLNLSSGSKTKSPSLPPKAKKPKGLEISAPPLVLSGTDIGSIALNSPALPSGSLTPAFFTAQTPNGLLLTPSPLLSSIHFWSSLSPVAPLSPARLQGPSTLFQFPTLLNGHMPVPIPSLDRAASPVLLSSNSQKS
How it was run: as §1

FEV = target: T7, FEV (Homo sapiens, UniProt Q99581 1-238)
T7 sequence: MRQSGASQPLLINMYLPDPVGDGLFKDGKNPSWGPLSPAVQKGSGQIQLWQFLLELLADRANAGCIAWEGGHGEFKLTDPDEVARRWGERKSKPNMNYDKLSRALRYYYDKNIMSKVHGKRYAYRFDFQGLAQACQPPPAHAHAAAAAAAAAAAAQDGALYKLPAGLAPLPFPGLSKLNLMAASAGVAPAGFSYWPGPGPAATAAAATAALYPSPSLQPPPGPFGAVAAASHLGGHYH
How it was run: as §1

ETV5 = ETV5 (Homo sapiens, UniProt P41161 1-510)
Chain of ETV5 (P41161 whole entry): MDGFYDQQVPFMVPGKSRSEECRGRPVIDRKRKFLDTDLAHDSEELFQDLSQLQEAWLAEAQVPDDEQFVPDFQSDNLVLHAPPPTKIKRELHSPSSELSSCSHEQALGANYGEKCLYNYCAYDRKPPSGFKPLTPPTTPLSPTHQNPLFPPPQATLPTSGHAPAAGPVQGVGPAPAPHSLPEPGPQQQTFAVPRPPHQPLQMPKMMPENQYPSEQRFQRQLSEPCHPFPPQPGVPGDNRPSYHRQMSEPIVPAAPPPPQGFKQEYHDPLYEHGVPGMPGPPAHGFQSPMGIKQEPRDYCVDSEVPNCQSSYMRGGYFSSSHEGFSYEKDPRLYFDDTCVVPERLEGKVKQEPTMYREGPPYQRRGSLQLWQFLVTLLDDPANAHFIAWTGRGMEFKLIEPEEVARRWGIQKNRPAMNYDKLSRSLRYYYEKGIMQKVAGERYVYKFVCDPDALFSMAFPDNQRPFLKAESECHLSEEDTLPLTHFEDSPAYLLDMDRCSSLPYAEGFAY
How it was run: as §1

SPIC = target: T8, SPIC (Homo sapiens, UniProt Q8N5J4 1-248)
T8 sequence: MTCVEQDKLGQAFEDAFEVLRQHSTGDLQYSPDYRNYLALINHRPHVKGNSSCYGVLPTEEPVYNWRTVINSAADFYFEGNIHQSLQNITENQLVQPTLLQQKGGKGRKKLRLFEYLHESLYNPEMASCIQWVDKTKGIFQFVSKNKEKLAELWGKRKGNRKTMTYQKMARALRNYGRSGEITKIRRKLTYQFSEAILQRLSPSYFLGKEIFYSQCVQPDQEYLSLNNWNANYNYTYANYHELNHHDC
How it was run: as §1

ELF4 = ELF4 (Homo sapiens, UniProt Q99607 1-663)
Chain of ELF4 (Q99607 whole entry): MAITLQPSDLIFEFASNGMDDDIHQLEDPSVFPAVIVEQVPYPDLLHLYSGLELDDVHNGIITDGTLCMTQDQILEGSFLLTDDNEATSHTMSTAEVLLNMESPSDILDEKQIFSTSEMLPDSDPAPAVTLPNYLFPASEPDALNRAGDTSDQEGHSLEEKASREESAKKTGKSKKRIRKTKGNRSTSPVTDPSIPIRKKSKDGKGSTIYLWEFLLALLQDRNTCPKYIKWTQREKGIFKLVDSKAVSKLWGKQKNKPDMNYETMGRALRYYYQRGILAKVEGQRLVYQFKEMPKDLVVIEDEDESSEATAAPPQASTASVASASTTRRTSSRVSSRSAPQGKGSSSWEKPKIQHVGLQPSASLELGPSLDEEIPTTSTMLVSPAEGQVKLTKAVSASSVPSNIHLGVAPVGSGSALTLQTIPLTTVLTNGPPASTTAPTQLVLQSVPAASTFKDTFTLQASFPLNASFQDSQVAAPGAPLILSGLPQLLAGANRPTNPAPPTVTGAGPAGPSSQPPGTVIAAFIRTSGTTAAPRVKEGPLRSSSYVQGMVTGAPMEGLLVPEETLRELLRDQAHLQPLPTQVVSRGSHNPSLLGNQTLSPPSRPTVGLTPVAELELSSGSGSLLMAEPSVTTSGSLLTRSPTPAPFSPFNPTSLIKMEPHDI
How it was run: as §1

ETV1 = ETV1 (Homo sapiens, UniProt P50549 1-477)
Chain of ETV1 (P50549 whole entry): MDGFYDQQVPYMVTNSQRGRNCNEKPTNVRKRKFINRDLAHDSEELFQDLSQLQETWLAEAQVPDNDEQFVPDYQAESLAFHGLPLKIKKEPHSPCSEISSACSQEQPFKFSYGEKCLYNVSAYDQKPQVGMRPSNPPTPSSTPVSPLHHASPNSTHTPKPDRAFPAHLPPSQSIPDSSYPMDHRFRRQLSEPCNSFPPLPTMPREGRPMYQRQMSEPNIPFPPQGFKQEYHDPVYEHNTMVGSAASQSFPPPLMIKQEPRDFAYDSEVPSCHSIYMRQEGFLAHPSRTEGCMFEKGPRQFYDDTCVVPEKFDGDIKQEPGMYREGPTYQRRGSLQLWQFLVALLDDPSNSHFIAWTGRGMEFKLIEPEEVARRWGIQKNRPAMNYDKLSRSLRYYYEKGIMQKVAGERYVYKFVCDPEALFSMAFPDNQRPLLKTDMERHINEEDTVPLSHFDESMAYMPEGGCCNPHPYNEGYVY
How it was run: as §1

ERF = target: T9, ERF (Homo sapiens, UniProt P50548 1-548)
T9 sequence: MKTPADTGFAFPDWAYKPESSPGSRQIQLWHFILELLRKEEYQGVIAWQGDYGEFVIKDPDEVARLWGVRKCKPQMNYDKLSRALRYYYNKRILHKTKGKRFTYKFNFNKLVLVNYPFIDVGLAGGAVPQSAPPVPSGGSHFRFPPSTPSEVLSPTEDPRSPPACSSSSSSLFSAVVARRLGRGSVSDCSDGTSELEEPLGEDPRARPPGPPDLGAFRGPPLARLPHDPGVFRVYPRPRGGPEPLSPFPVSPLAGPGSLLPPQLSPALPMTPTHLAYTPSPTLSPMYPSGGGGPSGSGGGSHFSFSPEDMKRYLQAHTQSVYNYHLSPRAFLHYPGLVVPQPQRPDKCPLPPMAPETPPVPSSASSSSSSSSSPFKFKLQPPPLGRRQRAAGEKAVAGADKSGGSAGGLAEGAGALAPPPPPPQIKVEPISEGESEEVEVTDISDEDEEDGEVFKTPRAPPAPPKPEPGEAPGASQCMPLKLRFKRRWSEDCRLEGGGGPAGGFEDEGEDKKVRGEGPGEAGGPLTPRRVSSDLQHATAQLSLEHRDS
How it was run: as §1

ETV3L = target: T10, ETV3L (Homo sapiens, UniProt Q6ZN32 1-361)
T10 sequence: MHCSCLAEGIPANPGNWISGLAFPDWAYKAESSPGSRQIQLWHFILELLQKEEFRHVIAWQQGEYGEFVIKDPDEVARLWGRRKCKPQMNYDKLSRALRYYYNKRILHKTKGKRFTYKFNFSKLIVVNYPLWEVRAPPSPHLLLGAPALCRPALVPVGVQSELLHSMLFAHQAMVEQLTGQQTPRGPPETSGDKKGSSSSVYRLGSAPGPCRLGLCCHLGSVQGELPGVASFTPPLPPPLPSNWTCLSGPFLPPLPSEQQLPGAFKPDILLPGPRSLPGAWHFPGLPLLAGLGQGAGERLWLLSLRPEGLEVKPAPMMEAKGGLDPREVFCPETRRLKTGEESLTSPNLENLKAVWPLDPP
How it was run: as §1

ETS2 = target: T11, ETS2 (Homo sapiens, UniProt P15036 1-469)
T11 sequence: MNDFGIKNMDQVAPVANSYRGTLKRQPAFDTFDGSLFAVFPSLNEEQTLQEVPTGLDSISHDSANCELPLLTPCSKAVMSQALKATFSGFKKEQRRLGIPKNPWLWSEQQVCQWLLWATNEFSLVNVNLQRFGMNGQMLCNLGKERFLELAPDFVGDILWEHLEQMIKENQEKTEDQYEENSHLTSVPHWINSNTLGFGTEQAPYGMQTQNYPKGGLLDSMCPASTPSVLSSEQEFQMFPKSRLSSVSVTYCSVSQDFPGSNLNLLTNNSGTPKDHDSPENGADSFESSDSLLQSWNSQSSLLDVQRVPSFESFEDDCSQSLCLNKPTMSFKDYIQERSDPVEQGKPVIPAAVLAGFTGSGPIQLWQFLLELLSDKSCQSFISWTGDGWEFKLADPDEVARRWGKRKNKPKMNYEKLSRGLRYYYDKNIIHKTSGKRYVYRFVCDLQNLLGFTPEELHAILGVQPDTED
How it was run: as §1

SPDEF = target: T12, SPDEF (Homo sapiens, UniProt O95238 1-335)
T12 sequence: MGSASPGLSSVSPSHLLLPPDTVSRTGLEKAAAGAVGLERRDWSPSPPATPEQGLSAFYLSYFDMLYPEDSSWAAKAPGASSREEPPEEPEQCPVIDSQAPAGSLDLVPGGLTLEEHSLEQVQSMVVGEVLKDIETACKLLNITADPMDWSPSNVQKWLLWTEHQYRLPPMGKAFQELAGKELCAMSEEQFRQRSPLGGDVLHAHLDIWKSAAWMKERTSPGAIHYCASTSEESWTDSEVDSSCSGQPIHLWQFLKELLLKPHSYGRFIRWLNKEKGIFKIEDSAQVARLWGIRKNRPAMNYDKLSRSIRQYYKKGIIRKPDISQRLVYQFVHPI
How it was run: as §1

ETV3 = target: T13, ETV3 (Homo sapiens, UniProt P41162-2 1-143)
T13 sequence: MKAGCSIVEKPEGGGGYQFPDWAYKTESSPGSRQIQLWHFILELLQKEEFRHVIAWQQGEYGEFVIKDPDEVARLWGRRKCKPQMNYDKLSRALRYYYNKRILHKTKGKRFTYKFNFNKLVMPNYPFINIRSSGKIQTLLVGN
How it was run: as §1

ETV6 = ETV6 (Homo sapiens, UniProt P41212 1-452)
Chain of ETV6 (P41212 whole entry): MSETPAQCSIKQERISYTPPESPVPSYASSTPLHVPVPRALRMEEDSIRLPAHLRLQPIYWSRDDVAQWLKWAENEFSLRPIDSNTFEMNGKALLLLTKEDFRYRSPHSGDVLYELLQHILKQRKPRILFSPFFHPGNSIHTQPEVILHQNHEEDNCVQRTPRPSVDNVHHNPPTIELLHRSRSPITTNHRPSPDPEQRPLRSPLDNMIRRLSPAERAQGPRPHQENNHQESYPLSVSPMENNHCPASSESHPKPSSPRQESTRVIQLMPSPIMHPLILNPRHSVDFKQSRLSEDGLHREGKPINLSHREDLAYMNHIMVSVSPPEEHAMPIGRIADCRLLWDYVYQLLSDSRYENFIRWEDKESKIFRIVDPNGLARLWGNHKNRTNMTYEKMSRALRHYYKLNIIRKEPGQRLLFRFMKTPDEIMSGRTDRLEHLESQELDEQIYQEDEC
How it was run: as §1

Sequence: CGCCCG
- binding signal (FLI1): 1.28 fold enrichment (6-mer frequency, TF over GST control)
- binding signal (ELK1): 1.2 fold enrichment (6-mer frequency, TF over GST control)
- binding signal (GABPA): 1.07 fold enrichment (6-mer frequency, TF over GST control)
- binding signal (ERG): 1.14 fold enrichment (6-mer frequency, TF over GST control)
- binding signal (ELF1): 1.18 fold enrichment (6-mer frequency, TF over GST control)
- binding signal (EHF): 1.11 fold enrichment (6-mer frequency, TF over GST control)
- binding signal (SPIB): 1.2 fold enrichment (6-mer frequency, TF over GST control)
- binding signal (ELK3): 1.15 fold enrichment (6-mer frequency, TF over GST control)
- binding signal (FEV): 1.14 fold enrichment (6-mer frequency, TF over GST control)
- binding signal (ETV5): 1.06 fold enrichment (6-mer frequency, TF over GST control)
- binding signal (SPIC): 1.17 fold enrichment (6-mer frequency, TF over GST control)
- binding signal (ELF4): 1.11 fold enrichment (6-mer frequency, TF over GST control)
- binding signal (ETV1): 1.13 fold enrichment (6-mer frequency, TF over GST control)
- binding signal (ERF): 1.09 fold enrichment (6-mer frequency, TF over GST control)
- binding signal (ETV3L): 1.26 fold enrichment (6-mer frequency, TF over GST control)
- binding signal (ETS2): 1.09 fold enrichment (6-mer frequency, TF over GST control)
- binding signal (SPDEF): 1.1 fold enrichment (6-mer frequency, TF over GST control)
- binding signal (ETV3): 1.3 fold enrichment (6-mer frequency, TF over GST control)
- binding signal (ETV6): 1.02 fold enrichment (6-mer frequency, TF over GST control)
